Assay [1] can be described thus: Nuclear factor erythroid 2-related factor 2/antioxidant responsive element (Nrf2/ARE) small molecule agonists: qHTS cell viability counter screen in human keratinocytes (AID 1919968; active = well fitted curve in the direction sought with a large enough effect in the repeat runs; an effect the other way counts as inactive or inconclusive; also: nearly all actives have a fitted effect of over 55% in size). The gist of the method:
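Parallel cytotoxicity read: KeratinoSens HaCaT cells, compound treatment 23 h, viability by CellTiter-Fluor fluorescence 1 h post-reagent.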
In general terms: qHTS replaces the single test concentration by a dilution series.

Assay [2] can be described thus: Nuclear factor erythroid 2-related factor 2/antioxidant responsive element (Nrf2/ARE) small molecule agonists: luciferase reporter gene qHTS assay in human keratinocytes (AID 1919969; also: nearly all actives have a fitted effect of over 35% in size; also: potency is read from the fitted curve at half-maximal effect). (In general: In a reporter assay the amount or activity of a reporter protein is the signal.)
Assay [3] has as its target Gonadotropin-releasing hormone receptor (Homo sapiens) (UniProt P30968). The experiment in a line: Human gonadotropin-releasing hormone receptor (GnRHR) small molecule agonists, calcium flux assay in GnRHR-HEK293 cells (AID 1920063). Also: nearly all actives have a fitted effect of over 35% in size. In a few lines:
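Calcium flux, agonist mode, human GnRHR stably integrated in HEK293; dye 1 h at 37 C before compound; Ex/Em=480/540 kinetic read, 3 min; 15 concentrations, triplicate.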

Assay [4] has as its target KiSS-1 receptor (Homo sapiens) (UniProt Q969F8). As to the kind of experiment: Human kisspeptin (KISS1R) small molecule agonists, calcium flux assay in KISS1R-HEK293 cells (AID 1920064; active = well fitted curve in the direction sought with a large enough effect in the repeat runs; an effect the other way counts as inactive or inconclusive). In a few lines: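 Triplicate 15-concentration series were applied to dye-loaded human KISS1R HEK293 cells, and agonist-evoked calcium fluorescence was captured for 3 min.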
(In general: Calcium flux is commonly read through the fluorescence of an indicator in the cells.)

Assay [5] can be described thus: G protein-coupled receptor (GPCR) small molecule agonists, calcium flux assay: HEK293 wild type cell line counter screen (AID 1920065). In a few lines:
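Non-specific calcium responders were flagged by adding DMSO-dissolved compounds to dye-loaded cells and reading 480/540 nm fluorescence each second for 3 min; ATP served as positive control.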

The nature of assay [6]: p53 small molecule agonists, cell-based qHTS assay with human liver microsomes (AID 1963577).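 Also: p53 response element beta-lactamase reporter cells with liver microsomes plus NADPH.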 The gist of the method: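 16 h, 37 C exposure of p53RE-bla cells to compounds with human liver microsomes and NADPH (0.5 mg/mL final each); detection via LiveBLAzer mixture, 2 h dark at room temperature.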
Assay [7] can be described thus: p53 small molecule agonists, cell-based qHTS assay with rat liver microsomes (AID 1963578). The gist of the method: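 With rat liver microsomes and NADPH present (0.5 mg/mL final each), p53RE-bla cells are treated with compound for 16 h at 37 C. LiveBLAzer detection mixture is then applied for 2 h at room temperature in the dark.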
Assay [8] can be described thus: p53 small molecule agonists, cell-based qHTS assay with human liver microsomes: qHTS cell viability counter screen (AID 1963579). Also: nearly all actives have a fitted effect of over 45% in size. The gist of the method:
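In this multiplexed counter screen, the reporter plates were subsequently treated with CellTiter-Glo so that cell viability, reflected by luminescence, could be recorded for p53RE-bla cells dosed 16 h with compounds under microsomal activation (HLM and NADPH).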

Assay [9] in a line: p53 small molecule agonists, cell-based qHTS assay with rat liver microsomes: qHTS cell viability counter screen (AID 1963580). Also: nearly all actives have a fitted effect of over 45% in size. In a few lines: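 Cytotoxicity counter screen: intracellular ATP measured by CellTiter-Glo luminescence in the same wells as the beta-lactamase reporter read, on HCT-116 p53RE-bla cells exposed 16 h at 37 C to compounds with rat liver microsomes and NADPH, each 0.5 mg/mL final.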

A short description of assay [10]: p53 small molecule agonists, cell-based qHTS assay: qHTS cell viability counter screen (AID 1963581). Also: nearly all actives have a fitted effect of over 45% in size. The gist of the method:
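Multiplexed with the reporter read, a CellTiter-Glo step (30 min, room temperature) gauges ATP-based viability of HCT-116 p53RE-bla cells after 16 h compound incubation at 37 C.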

Assay [11] in a line: p53 small molecule agonists, cell-based qHTS assay (AID 1963582; active = well fitted activation curve with a large enough effect in the signal ratio in the repeat runs, not every such curve was filed as active; the % refers to the signal ratio). The gist of the method:
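Beta-lactamase reporter cells (p53RE-bla) treated with compounds for 16 h at 37 C; FRET substrate, 2 h, room temperature; fluorescence intensity.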

The target in assay [12] is 5-hydroxytryptamine receptor 2A (Homo sapiens) (UniProt P28223). As to the kind of experiment: 5-hydroxytryptamine receptor 2A (HTR2A) small molecule antagonists, cell-based qHTS assay (AID 1963586). Also: nearly all actives have a fitted effect of over 45% in size. The gist of the method: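 CHO cells stably expressing human HTR2A were plated for 18 h at 37 C, then loaded with calcium dye for 1 h. Compounds were preincubated 5 min at room temperature before DOI (4 nM solution) was added. Kinetic fluorescence was read for 3 min.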

The target is the same in assay [13]. The experiment in a line: 5-hydroxytryptamine receptor 2A (HTR2A) small molecule agonists, cell-based qHTS assay (AID 1963587). Also: nearly all actives have a fitted effect of over 30% in size. The gist of the method: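 CHO cells stably expressing human HTR2A, plated 18 h, loaded with calcium dye 1 h at 37 C. Agonist mode: compounds added and intracellular calcium fluorescence recorded kinetically for 2 min at 1 sec intervals.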

In assay [14] the target is Muscarinic acetylcholine receptor M1 (Homo sapiens) (UniProt P11229). As to the kind of experiment: Cholinergic receptor muscarinic 1 (CHRM1) small molecule agonists, cell-based qHTS assay (AID 1963589). Also: nearly all actives have a fitted effect of over 35% in size. In a few lines: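 qHTS, 15-point titration, 3 independent runs: compounds pin-transferred onto dye-loaded CHRM1-CHO cells (human M1), calcium fluorescence followed every second to detect agonism.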

Assay [15] in a line: cAMP Responsive Elements (CRE) small molecule agonists, cell-based qHTS assay (AID 1963590). In a few lines:
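Quantitative HTS for CRE agonists: HEK 293T CRE-bla cells, overnight plating, 3 h compound incubation at 37 C/5% CO2, then 2 h room-temperature LiveBLAzer B/G FRET substrate loading.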

Assay [16] can be described thus: cAMP Responsive Elements (CRE) small molecule antagonists, cell-based qHTS assay (AID 1963591; active = well fitted inhibition curve with a large enough effect in the signal ratio in the repeat runs, not every such curve was filed as active; the % refers to the signal ratio). In a few lines: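 Fluorescence intensity from cleaved LiveBLAzer B/G substrate (2 h, room temperature) quantified CRE-bla activity in HEK 293T cells exposed 3 h to compound with 0.25 uM final NKH477.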
Assay [17] deals with Beta-2 adrenergic receptor (Homo sapiens) (UniProt P07550). As to the kind of experiment: Adrenergic beta2 receptor (ADRB2) small molecule antagonists, cell-based qHTS assay (AID 1963592). Also: series mostly up to about 92 µM; nearly all actives have a fitted effect of over 50% in size. In a few lines: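 Assay format: CHO-ADRB2 cells, 18-20hr seeding at 37C/5% CO2, then compound plus 1nM isoproterenol agonist mix for 0.5hr RT. Homogeneous time-resolved fluorescence cAMP detection after 1hr, expressed as 665/615 nm ratio.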

Assay [18] deals with D(2) dopamine receptor (Homo sapiens) (UniProt P14416). The experiment in a line: Dopamine D2 receptor (DRD2) small molecule agonists, cell-based qHTS assay (AID 1963594). Also: nearly all actives have a fitted effect of over 35% in size. The gist of the method:
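HEK293 cells stably expressing human DRD2, pre-treated with PDE inhibitor Ro20-1724 (0.1 mM final) and compound 10 min at room temperature, then stimulated with NKH477 (200nM […]) for 30 min. cAMP read by HTRF (665/620 nm).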

Assay [19] has the same target. The experiment in a line: Dopamine D2 receptor (DRD2) small molecule antagonists, cell-based qHTS assay (AID 1963595; active = well fitted inhibition curve with a large enough effect in the signal ratio in the repeat runs, with a control signal flat; the % refers to the signal ratio). In a few lines:
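Antagonist mode in DRD2-HEK293 cells: after compound addition with 0.1 mM Ro20-1724, cells received quinpirole (12 nM) and NKH477 (200 nM) for 30 min at room temperature; HTRF cAMP read after 1 h detection.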

Assay [20] addresses Muscarinic acetylcholine receptor M1 (Homo sapiens) (UniProt P11229). The experiment in a line: Cholinergic receptor muscarinic 1 (CHRM1) small molecule antagonists, cell-based qHTS assay (AID 1963588). Also: nearly all actives have a fitted effect of over 40% in size. In a few lines:
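Compounds were tested at 15 concentrations in three independent runs. Dye-loaded CHRM1-CHO cells were exposed 5 min at room temperature before stimulation by acetylcholine added at 50nM. Intracellular calcium was read kinetically on FDSS for 3 min.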

The structures appear in SMILES notation. Unmarked numbers belong to inactive results. Inconclusive results are not listed. Activity calls are given as the source filed them. Unless noted, calls follow the shape of the full dose curve.
% is scaled to controls: 0 for no effect and ±100 for the full control effect.

D(2) dopamine receptor (Homo sapiens), sequence (P14416 whole entry, looked up): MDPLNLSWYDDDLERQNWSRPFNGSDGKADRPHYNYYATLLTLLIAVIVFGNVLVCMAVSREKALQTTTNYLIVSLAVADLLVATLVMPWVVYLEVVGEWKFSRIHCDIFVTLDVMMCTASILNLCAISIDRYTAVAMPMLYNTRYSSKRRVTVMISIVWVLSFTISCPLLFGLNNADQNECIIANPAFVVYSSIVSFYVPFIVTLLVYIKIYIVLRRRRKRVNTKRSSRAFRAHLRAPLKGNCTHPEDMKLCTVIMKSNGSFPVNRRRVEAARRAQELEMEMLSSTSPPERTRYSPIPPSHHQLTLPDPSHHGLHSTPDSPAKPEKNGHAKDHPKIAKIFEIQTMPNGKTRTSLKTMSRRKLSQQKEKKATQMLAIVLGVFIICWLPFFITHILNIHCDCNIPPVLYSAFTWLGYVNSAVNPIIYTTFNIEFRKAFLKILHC
Gonadotropin-releasing hormone receptor (Homo sapiens), sequence (P30968 whole entry, looked up): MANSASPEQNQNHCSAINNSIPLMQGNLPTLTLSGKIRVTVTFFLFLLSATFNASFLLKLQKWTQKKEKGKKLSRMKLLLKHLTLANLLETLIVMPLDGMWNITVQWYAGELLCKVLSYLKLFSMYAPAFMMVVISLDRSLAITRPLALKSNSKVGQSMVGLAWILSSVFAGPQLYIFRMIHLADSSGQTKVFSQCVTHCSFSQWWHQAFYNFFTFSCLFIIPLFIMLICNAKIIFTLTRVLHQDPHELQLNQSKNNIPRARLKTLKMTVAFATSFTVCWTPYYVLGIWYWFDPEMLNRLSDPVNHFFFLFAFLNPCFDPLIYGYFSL
5-hydroxytryptamine receptor 2A (Homo sapiens), sequence (P28223 whole entry, looked up): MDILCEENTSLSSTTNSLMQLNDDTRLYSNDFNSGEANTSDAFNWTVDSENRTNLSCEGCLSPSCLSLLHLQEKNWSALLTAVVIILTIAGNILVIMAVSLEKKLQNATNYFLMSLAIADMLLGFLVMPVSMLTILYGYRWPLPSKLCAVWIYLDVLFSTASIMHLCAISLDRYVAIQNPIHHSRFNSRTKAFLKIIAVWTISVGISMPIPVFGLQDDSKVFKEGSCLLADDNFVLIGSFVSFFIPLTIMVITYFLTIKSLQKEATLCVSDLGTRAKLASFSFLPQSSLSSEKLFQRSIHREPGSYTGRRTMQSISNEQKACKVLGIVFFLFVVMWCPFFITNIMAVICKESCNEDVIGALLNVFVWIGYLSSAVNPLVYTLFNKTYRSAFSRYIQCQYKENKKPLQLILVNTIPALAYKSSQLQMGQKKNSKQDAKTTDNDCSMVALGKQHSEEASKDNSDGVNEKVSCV
Muscarinic acetylcholine receptor M1 (Homo sapiens), sequence (P11229 whole entry, looked up): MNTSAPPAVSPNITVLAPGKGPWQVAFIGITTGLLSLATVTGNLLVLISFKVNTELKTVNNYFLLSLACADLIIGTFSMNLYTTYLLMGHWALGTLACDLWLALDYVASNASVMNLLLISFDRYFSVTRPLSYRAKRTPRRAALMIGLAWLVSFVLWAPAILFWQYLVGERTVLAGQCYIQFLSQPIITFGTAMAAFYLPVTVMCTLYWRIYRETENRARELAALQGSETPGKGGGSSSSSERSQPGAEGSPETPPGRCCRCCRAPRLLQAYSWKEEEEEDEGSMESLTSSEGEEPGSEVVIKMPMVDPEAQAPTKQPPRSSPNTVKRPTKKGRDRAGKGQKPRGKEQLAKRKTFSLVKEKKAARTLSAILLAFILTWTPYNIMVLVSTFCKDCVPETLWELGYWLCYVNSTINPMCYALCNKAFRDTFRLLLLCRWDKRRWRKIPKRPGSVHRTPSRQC
KiSS-1 receptor (Homo sapiens), sequence (Q969F8 whole entry, looked up): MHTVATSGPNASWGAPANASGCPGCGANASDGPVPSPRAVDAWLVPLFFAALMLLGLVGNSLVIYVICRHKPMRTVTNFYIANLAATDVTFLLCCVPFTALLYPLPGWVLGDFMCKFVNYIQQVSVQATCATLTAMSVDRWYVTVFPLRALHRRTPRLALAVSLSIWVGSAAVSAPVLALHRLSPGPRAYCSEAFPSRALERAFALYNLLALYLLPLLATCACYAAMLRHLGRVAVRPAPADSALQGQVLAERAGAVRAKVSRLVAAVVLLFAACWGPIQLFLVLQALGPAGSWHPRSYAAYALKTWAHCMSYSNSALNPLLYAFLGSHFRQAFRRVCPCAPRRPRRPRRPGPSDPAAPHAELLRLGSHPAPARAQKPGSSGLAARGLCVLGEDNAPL
Beta-2 adrenergic receptor (Homo sapiens), sequence (P07550 whole entry, looked up): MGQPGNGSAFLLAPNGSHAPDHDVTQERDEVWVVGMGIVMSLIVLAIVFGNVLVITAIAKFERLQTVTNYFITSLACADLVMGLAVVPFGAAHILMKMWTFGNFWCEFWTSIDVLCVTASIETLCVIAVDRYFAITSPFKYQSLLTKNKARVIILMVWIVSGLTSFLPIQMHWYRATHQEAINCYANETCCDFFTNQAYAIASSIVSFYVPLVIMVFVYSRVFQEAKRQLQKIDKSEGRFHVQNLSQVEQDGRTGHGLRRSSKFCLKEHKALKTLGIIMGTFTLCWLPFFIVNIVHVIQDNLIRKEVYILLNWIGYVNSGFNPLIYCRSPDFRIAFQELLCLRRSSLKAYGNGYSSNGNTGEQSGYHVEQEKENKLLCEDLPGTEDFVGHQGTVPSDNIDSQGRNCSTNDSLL

For `O=C(OCCCCCCOC(=O)c1ccccc1)c1ccccc1`, the Potency result in [1], in assay [3], in [6], in assay [7], in assay [8] and in assay [9] was “inactive” each time. Further, the Potency entry in assay [10], in assay [11], in assay [12], in assay [13], in [14] and in [15] was “inactive” each time. Besides, the Potency result in [16], in assay [17], in [18] and in assay [19] was “inactive” in each case. The Potency in [2] was 68.6 µM (active). Also, the outcome in [4] and in assay [5] was inactive.
Turning to `CCOC(=O)OCC/C(SC(=O)OCC)=C(\C)N(C=O)Cc1cnc(C)nc1N`, the Potency result in assay [1], in assay [2], in assay [3], in assay [6], in [7] and in [8] was “inactive” in each case. The Potency result in assay [9], in assay [10], in [11], in assay [12], in assay [20] and in assay [14] was “inactive” in each case. For the same molecule, the Potency result in [15], in [16], in [17] and in [18] was “inactive” throughout. The outcome in [4] and in assay [5] was inactive.
Take `CCC(Cc1ccccc1)(C(=O)c1ccc(N2CCOCC2)cc1)N(C)C` (stereo unspecified): the Potency result in assay [1], in [3], in assay [6], in assay [7], in assay [8] and in assay [9] was “inactive” in each case. Further, the Potency entry in assay [10], in assay [11], in assay [12], in assay [13], in assay [14] and in [17] was “inactive” throughout. Moreover, in assay [18], the Potency entry is “inactive”. Moreover, the Potency in assay [2] was 68.6 µM (active). In addition, the outcome in [4] and in assay [5] was inactive.
Take `CCCCC/C=C/CC1CC(=O)OC1=O` (stereo unspecified): the Potency result in [1], in [2], in [3], in assay [6], in [7] and in [8] was “inactive” each time. In addition, the Potency entry in assay [9], in assay [10], in [11], in [12], in assay [13] and in assay [14] was “inactive” each time. Also, the Potency result in assay [15], in assay [16], in assay [17], in assay [18] and in assay [19] was “inactive” throughout. The outcome in assay [4] and in [5] was inactive.
Turning to `C=C1CC[C@H]2O[C@]2(C)CC[C@@H]2[C@@H]1CC2(C)C`, the Potency result in [1], in assay [2], in [3], in [6], in [7] and in assay [8] was “inactive” each time. The Potency entry in [9], in assay [10], in assay [11], in assay [12], in [20] and in [14] was “inactive” throughout. Moreover, the Potency entry in [15], in assay [16], in assay [17], in [18] and in [19] was “inactive” throughout. Besides, the result in [4] and in [5] was inactive.
With `CCc1nccnc1CC`, the activity change, negative = cytotoxicity in [1] was 5.52% [at 19 µM]; in assay [8], -2.07% [at 13.5 µM]; in assay [9] it was -5.78% [at 13.5 µM]; in assay [10] it was 1.59% [at 13.5 µM]. The activity, positive = activation in assay [2] was 0.453% [at 19 µM]. The activity change in assay [3] was -0.658% [at 11.8 µM, hits give high values]. For the same molecule, the activation in [4] was 1.62% [at 15.8 µM]; in assay [5], -0.595% [at 11.8 µM]; in assay [6], 3.14% [at 13.5 µM]; in assay [7], 1.15% [at 13.6 µM]; in assay [11], 3.48% [at 13.5 µM]; in [13], 3.43% [at 15.9 µM]. Moreover, the results for the activation in assay [15] and in assay [18] were 0.766% [at 19 µM] and -2.33% [at 19 µM], respectively. The activity, negative = inhibition in [12] was -8.77% [at 12.7 µM]. Further, the activity change, negative = inhibition is -3.19% [at 18.9 µM] in assay [16], -4.86% [at 19 µM] in [17] and -10.9% [at 18.9 µM] in [19].
For the molecule `Cc1ccc2oc(CN(Cc3ccccc3)C(=O)Nc3c(F)cc(F)cc3F)c(-c3ccc(Cl)cc3)c2c1`, the Potency entry in [1], in assay [2], in assay [3], in [6], in assay [7] and in assay [8] was “inactive” in each case. Moreover, the Potency result in assay [9], in [10], in [11], in assay [12], in assay [13] and in [16] was “inactive” throughout. The Potency entry in assay [17], in assay [18] and in [19] was “inactive” each time. Also, the result in assay [4] and in [5] was inactive.

For the origin of these results see PubChem BioAssay (Tox21).
